The source of these data is ChEMBL document CHEMBL3988442, “University of Dundee, Small-Polar-MMV Screening Library” (2021).

Several values for one entry are separate records, joined by “and”; a condition that tells them apart may be missing. Equal entries are not always repeated. For part of these data: Results with a measured potency or affinity are listed apart.

Common to all, as to set-up: scale not given: direction of the effect not stated beside the values
Test [1] deals with Protein translocase subunit SecA (Escherichia coli (strain K12)) (UniProt P10408). Kind of test: Assay to Identify E. coli SecA ATPase Inhibitors. The format is functional. Particulars: 30 µM.
Chain of Protein translocase subunit SecA (Escherichia coli (strain K12)) (P10408 whole entry): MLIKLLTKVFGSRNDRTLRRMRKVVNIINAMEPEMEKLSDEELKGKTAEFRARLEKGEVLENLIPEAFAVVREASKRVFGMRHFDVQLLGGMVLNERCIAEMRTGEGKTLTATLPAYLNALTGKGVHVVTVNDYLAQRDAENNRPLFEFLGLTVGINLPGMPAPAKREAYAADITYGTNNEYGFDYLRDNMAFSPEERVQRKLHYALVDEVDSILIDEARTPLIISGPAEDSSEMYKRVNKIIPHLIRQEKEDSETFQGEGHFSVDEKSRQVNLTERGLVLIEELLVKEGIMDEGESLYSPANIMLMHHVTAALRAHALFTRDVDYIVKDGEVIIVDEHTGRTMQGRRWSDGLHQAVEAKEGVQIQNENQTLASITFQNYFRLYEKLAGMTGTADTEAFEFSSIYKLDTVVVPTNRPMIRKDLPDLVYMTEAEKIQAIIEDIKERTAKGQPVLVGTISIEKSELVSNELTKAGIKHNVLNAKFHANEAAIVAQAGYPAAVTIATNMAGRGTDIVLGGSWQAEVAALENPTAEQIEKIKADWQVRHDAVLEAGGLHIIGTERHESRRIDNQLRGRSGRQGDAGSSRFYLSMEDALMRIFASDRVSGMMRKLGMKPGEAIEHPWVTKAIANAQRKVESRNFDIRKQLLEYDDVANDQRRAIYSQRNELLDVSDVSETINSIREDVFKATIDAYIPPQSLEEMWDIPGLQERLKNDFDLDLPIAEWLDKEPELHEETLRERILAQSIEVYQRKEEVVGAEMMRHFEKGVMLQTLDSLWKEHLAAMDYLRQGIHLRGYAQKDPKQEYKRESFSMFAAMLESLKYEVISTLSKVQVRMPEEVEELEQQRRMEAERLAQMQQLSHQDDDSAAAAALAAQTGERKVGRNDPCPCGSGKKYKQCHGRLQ
The target of test [2] is T1, Ubiquitin-activating enzyme e1, putative (Leishmania donovani (strain BPK282A1)) (UniProt E9BSI1).
T1 sequence (whole entry): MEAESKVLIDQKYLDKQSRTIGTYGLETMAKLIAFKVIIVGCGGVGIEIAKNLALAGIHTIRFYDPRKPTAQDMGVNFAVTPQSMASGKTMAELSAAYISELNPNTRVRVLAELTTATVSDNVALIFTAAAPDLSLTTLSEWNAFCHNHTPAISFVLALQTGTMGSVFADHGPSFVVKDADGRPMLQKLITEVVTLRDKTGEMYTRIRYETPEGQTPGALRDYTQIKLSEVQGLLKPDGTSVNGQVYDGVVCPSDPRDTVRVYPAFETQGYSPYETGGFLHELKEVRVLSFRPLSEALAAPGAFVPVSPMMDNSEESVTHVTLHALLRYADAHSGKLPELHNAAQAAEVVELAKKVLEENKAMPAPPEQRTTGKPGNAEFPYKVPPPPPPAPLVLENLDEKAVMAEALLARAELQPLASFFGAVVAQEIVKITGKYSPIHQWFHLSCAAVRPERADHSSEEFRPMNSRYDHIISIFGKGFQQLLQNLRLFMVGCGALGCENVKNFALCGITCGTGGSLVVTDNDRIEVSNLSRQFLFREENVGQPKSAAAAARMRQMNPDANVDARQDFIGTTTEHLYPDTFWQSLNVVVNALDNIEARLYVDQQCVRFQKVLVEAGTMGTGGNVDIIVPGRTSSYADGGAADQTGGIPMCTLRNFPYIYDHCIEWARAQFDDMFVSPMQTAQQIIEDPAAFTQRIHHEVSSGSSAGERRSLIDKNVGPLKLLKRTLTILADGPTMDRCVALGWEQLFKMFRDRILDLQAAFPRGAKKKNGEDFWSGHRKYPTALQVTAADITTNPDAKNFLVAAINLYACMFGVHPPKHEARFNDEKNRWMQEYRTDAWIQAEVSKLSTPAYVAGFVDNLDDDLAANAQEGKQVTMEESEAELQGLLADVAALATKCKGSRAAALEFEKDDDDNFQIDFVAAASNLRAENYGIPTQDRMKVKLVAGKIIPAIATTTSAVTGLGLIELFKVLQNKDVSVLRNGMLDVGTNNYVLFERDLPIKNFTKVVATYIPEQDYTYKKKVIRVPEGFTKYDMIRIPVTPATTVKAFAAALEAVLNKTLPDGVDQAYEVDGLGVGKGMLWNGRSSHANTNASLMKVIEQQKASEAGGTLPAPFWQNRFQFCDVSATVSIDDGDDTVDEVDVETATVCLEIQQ
Briefly: Leishmania donovani Ubiquitin Activating Enzyme (LdE1). Format: functional. Particulars: 30 µM.

For test [3], the target named is AMP-activated protein kinase, AMPK (Homo sapiens) (UniProt P54646+O43741+P54619+Q9UGJ0+Q9Y478+Q13131+Q9UGI9). Kind of test: AMP-dependent Kinase enzyme assay. An in vitro enzyme assay that detects ADP turnover that is directly proportional to AMPK activity. This uses naive AMPK that is activated during the assay with MK-8722. Format: functional. Particulars: 30 µM.

The target in test [4] is Sialic acid-binding Ig-like lectin 9 (Homo sapiens) (UniProt Q9Y336). Briefly: Hs-Siglec9 ALPHAscreen SOP 20170721. Particulars: 10 µM. Background: Bead proximity is the source of the signal in Alpha formats.
Chain of Sialic acid-binding Ig-like lectin 9 (Homo sapiens) (Q9Y336 whole entry): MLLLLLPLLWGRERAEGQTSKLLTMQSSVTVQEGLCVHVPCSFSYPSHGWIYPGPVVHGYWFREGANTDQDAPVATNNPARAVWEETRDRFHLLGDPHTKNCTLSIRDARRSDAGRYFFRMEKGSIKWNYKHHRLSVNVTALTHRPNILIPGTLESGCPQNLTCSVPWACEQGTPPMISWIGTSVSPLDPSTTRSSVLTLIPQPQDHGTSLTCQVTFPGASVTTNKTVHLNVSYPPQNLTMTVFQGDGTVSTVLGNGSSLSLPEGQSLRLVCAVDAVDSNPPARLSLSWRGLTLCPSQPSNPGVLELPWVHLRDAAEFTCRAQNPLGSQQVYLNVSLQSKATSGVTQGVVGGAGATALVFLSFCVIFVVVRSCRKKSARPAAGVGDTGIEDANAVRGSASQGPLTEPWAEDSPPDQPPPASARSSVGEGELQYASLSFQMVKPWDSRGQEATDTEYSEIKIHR
A further test has as its system Trypanosoma cruzi. Kind of test: Trypanosoma cruzi phosphomannomutase and mannose-1-phosphate guanylyltransferase assay. Conditions: 10 µM. Format: functional.
The target of test [5] is T2, Arginase-2, mitochondrial (Homo sapiens) (UniProt P78540).
T2 sequence (whole entry): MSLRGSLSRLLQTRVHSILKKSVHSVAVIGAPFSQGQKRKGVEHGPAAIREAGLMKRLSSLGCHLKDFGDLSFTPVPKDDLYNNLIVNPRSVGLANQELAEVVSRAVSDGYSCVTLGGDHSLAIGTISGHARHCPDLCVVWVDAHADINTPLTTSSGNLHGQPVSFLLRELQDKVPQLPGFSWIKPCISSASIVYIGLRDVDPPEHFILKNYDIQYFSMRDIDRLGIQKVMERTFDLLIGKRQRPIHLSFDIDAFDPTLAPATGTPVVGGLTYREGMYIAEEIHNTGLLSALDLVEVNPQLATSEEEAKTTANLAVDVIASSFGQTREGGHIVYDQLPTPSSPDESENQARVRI
Kind of test: in vitro enzyme assay to detect the production of urea directly proportional to the activity of Arginase II. Further: in the data most compounds retested in dose-response had high values. The format is functional.

Test [6] deals with T3, Proteasome subunit beta (Trypanosoma cruzi) (UniProt O96673).
T3 sequence (whole entry): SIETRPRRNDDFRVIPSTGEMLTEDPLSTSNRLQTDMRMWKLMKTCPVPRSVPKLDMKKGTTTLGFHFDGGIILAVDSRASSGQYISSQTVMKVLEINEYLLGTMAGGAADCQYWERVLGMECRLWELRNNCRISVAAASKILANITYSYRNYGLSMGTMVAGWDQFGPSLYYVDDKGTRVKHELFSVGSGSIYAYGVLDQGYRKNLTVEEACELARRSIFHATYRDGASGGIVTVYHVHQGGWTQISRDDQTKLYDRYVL
Kind of test: Trypanosoma cruzi proteasome chymotrypsin-like activity (TcProtChymo) assay. Further: in the data most compounds retested in dose-response had high values. Conditions: 9.37 µM. Format: functional.

The species named for the next test is Homo sapiens. Briefly: To identify inhibition of the IFN signalling (Jak-Stat) pathway via expression of an eGFP reporter gene under the control of an IFN-stimulated response element (ISRE) containing MxA promoter. Format: functional. Particulars: 30 µM. In general terms: A reporter such as luciferase makes a cellular process visible.
In test [7] the target is T4, Tyrosyl-tRNA synthetase, putative (Trypanosoma cruzi (strain CL Brener)) (UniProt Q4DSP6).
T4 sequence (whole entry): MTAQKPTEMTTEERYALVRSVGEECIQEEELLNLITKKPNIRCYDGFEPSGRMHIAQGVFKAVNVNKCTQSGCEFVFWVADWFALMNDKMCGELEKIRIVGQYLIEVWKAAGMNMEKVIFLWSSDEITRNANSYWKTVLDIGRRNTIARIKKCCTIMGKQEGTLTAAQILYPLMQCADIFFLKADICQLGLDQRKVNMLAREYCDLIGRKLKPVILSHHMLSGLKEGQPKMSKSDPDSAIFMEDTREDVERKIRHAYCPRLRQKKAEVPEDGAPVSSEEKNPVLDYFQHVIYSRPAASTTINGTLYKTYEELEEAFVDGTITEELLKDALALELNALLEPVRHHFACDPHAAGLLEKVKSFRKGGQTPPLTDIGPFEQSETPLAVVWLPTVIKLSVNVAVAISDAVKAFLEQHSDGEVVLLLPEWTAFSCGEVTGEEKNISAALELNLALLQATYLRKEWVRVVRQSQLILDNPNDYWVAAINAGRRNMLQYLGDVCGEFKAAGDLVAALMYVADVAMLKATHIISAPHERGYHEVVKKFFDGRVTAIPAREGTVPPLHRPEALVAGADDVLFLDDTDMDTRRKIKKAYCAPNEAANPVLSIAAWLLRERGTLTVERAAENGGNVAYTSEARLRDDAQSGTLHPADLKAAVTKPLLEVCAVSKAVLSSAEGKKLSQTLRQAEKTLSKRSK
Briefly: Trypanosoma cruzi tyrosyl tRNA synthetase (TcYRS) _High Tyrosine SOP. Further: in the data most compounds retested in dose-response had high values. Format: functional. Conditions: 30 µM.

For test [8], the target named is T4, Tyrosyl-tRNA synthetase, putative (Trypanosoma cruzi (strain CL Brener)). Briefly: Trypanosoma cruzi tyrosyl tRNA synthetase (TcYRS) SOP. Particulars: 30 µM. The format is functional.
Test [9] has as its target Chromo domain-containing protein 1 (Saccharomyces cerevisiae (strain ATCC 204508 / S288c) (Baker's yeast)) (UniProt P32657). Briefly: ScCHD-1 Enzyme Inhibition Assay. Further: in the data most compounds retested in dose-response had high values. Format: functional. Conditions: 30 µM.
In another test the test system is N/A. Kind of test: Trypanosoma cruzi proteasome luciferase counter-screen. Format: functional. Conditions: 9.37 µM. On the technique in general: Counterscreens check selectivity or assay interference.

Chain of Chromo domain-containing protein 1 (Saccharomyces cerevisiae (strain ATCC 204508 / S288c) (Baker's yeast)) (P32657 whole entry, the tested form may be a part): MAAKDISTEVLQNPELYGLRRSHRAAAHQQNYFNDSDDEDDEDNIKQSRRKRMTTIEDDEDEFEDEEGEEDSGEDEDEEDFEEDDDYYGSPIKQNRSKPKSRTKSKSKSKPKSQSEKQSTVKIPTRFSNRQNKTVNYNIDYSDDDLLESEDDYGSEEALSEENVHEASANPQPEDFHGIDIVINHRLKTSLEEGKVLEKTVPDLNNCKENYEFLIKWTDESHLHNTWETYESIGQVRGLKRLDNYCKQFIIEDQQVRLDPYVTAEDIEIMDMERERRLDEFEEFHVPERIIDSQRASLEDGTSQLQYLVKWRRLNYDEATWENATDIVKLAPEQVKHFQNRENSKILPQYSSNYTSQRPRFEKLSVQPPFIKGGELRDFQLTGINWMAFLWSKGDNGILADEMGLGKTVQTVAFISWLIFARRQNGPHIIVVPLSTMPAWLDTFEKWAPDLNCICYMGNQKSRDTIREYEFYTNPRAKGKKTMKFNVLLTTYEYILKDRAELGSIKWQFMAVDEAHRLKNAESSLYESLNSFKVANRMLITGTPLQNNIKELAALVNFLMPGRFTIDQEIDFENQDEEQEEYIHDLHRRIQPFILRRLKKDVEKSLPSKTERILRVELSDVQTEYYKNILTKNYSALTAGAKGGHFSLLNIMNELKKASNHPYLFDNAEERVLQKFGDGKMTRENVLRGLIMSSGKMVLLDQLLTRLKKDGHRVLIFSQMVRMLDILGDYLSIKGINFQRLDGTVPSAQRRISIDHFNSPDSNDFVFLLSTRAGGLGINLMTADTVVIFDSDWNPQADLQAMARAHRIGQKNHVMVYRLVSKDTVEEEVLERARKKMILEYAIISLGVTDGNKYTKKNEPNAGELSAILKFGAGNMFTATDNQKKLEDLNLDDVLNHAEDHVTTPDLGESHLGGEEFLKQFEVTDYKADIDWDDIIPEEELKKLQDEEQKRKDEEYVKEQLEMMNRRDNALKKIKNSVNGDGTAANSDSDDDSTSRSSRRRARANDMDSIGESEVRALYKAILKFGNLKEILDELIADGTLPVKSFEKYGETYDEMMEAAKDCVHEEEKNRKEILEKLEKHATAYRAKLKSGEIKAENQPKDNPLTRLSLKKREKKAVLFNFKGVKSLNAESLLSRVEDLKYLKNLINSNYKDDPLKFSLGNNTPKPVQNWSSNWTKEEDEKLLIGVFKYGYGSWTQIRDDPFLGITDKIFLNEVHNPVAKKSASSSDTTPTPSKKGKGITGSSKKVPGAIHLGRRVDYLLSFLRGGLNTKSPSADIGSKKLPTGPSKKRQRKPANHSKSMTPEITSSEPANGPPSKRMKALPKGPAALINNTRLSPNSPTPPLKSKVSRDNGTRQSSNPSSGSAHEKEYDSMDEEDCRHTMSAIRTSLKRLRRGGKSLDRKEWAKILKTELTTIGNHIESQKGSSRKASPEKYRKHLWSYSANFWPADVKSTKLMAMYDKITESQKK

On to `Cc1ccc([C@@H]2CN(S(=O)(=O)C(C)C)C[C@H]2N(C)C)cc1`, for which the Percent Effect was -6.03% in [1]; 13.5% in test [2]; -2.84% in test [3]; 23.9% in test [4]; 7.33% in the test with Trypanosoma cruzi; -14.6% in test [5] (30 µM). In addition, the Percent Effect in test [5] (33.3 µM) is 4.22%; in [6], -0.258%; in the test listed under Homo sapiens it was -1%; in [7], 3.23%; in test [8], 18.5%; in [9] it was -8.94%.

Take `CCC(C(=O)NCc1ccncc1)N(c1ccc(OC)cc1)S(C)(=O)=O` (stereo not given): the Percent Effect in [1] was -4.48%; in [2] it was 2.67%; in test [3] it was -7.64%; in test [4], 14%; in the test on Trypanosoma cruzi, 4.97%; in [5] (30 µM) it was 2.7%. The Percent Effect was 3.65% in test [5] (33.3 µM); 2.27% in test [6]; 6.36% in the test filed under Homo sapiens; 4.92% in [7]; 8.64% in [8]; -13.6% in test [9].

For `COc1ccc(-c2nc(CN3CC(n4nc(C)cc4C)C3)no2)cc1`, the Percent Effect in [1] is -4.78%; in test [2] it was -5.2%; in test [3] it was 0.251%; in [4], -0.396%; with Trypanosoma cruzi it was -6.79%; in test [5] (30 µM), 2.7%. For the same compound, the Percent Effect in test [5] (33.3 µM) came out at 17.9%; in test [6], 14.5%; in the test listed under Homo sapiens, 15.2%; in test [7] it was 2.15%; in test [8], 1.24%; in test [9], 1.8%.

Turning to `CC(Cn1cccn1)NCc1csc(-c2ccccc2F)n1` (stereo not given), the Percent Effect in test [1] was -1.44%; in [2], -5.41%; in test [3] it was -14.2%; in [4] it was 7.22%; in the test on Trypanosoma cruzi, 3.87%; in test [5] (33.3 µM) it was -4.41%. In addition, the Percent Effect in [6] is 90.3% and 88.1% and 85%; with N/A, 59.5% and 61%; in the test filed under Homo sapiens it was 13.2%; in [7], 1.48%; in [8], 11.1%; in [9], -4.62%.

As to `O=c1[nH]c2c(c(=O)n1C1CCCCC1)CCC2Nc1ccccc1` (stereo not given), the Percent Effect is -1.62% in test [1]; -4% in test [2]; -24.6% in [3]; -0.297% in test [4]; 0.393% in the test on Trypanosoma cruzi; -11.3% in test [5] (30 µM). Besides, the Percent Effect is 1.58% in test [5] (33.3 µM); 9.8% in test [6]; 11.8% in the test listed under Homo sapiens; -1.06% in test [7]; 0% in [8]; 0.309% in test [9].
